Assay results reported in the supplement of paper PMC10849652.
About 7,900 targets were measured; listed, in parts, are those with a hit and a random draw of the rest. About 0.6% of all pairs of compound and target were hits.

Columns and labels:
Assay in all cases: log2 fold change, soluble protein after heating vs DMSO (PISA); higher = thermal stabilisation; K562 cells, 10 uM, 30 min; active = over 0.2 and 3.5 SD of the protein, either way, in both replicates (recomputed)
[1] = compound: NC(=O)Nc1cc(-c2cccc(F)c2)sc1C(=O)N[C@H]1CCCNC1
How it was run: (§1)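 Thermal stability values are relative to control samples and come from duplicates. They are expressed as log2 fold changes. For measurement, K562 cells (2×10^6 cells/mL) received 10 μM compound for 30 min, and aliquots were heated for 3 min over 48°C-58°C, pooled, and extracted at 4°C in PBS with 0.5% NP-40. Soluble protein, the supernatant after 21,000xg for 90 min, was quantified by TMTpro 16plex LC-MS/MS with equalised channel sums.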

[2] = compound: NC(=O)c1cnc(N[C@@H]2CCCC[C@@H]2N)nc1Nc1cccc(-n2nccn2)c1
How it was run: as §1

[3] = compound: NC1(c2ccc(-c3nc4ccn5c(=O)[nH]nc5c4cc3-c3ccccc3)cc2)CCC1
How it was run: as §1

[4] = compound: NCC(=O)Nc1ccc(-n2nc(C(F)(F)F)cc2-c2ccc3c(ccc4ccccc43)c2)cc1
How it was run: as §1

[5] = compound: Nc1ccccc1NC(=O)c1ccc(CNC(=O)OCc2cccnc2)cc1 [entinostat]
How it was run: as §1

[6] = compound: O=C(CCCCCCC(=O)Nc1ccccc1)NO [vorinostat]
How it was run: as §1

[7] = compound: O=C(CCCCCCNC(=O)c1cnc(N(c2ccccc2)c2ccccc2Cl)nc1)NO [citarinostat]
How it was run: as §1

[8] = compound: O=C(O)c1ccc2c(c1)nc(Nc1cccc(Cl)c1)c1ccncc12 [silmitasertib]
How it was run: as §1

[9] = compound: O=C1NC(=O)C(c2cnc3ccccn23)=C1c1cn2c3c(cc(F)cc13)CN(C(=O)N1CCCCC1)CC2
How it was run: as §1

[10] = compound: c1cc(OCCN2CCCCC2)cc(-c2n[nH]c3ccc(-c4nnc[nH]4)cc23)c1
How it was run: as §1

[11] = compound: c1cn2cc(-c3ccc4cn[nH]c4c3)nc(Nc3ccc(N4CCOCC4)cc3)c2n1 [entospletinib]
How it was run: as §1

Measured: log2 fold change

AKAP8 (UniProt O43823)
inactive: [1] -0.043 | [2] -0.037 | [3] 0.023 | [4] -0.012 | [5] -0.024 | [6] 0.01 | [7] 0.002 | [8] -0.13 | [9] -0.1 | [10] -0.043 | [11] -0.018

ACP1 isoform 2 (UniProt P24666)
Sequence of UniProt P24666 (P24666 whole entry, looked up): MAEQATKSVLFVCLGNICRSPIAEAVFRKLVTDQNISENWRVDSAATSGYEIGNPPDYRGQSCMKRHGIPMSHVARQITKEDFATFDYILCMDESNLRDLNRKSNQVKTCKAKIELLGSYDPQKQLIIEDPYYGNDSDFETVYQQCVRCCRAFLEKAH
inactive: [1] 0.048 | [2] -0.018 | [3] -0.086 | [4] -0.041 | [5] 0.041 | [6] 0.159 | [7] 0.005 | [8] -0.005 | [9] -0.149 | [10] -0.044 | [11] 0.052

AKT2 (UniProt P31751)
Sequence of UniProt P31751 (P31751 whole entry, looked up): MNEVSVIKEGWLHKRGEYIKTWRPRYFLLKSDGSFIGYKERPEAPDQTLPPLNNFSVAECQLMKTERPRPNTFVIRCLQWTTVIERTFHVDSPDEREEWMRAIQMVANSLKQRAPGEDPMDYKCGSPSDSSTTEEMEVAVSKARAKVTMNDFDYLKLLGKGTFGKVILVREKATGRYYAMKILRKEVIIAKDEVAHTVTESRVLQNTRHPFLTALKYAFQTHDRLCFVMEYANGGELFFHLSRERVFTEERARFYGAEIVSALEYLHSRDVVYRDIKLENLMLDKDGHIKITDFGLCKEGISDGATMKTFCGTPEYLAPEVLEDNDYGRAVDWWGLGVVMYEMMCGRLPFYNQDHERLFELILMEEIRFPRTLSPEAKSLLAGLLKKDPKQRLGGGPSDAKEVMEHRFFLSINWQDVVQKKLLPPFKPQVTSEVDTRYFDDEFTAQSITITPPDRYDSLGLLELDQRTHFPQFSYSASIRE
inactive: [1] -0.008 | [4] -0.051 | [5] 0.085 | [6] 0.022 | [7] 0.077 | [8] -0.026 | [9] -0.017 | [10] -0.013 | [11] 0.005
active: [2] -0.266 | [3] 1.18

ACADM isoform 2 (UniProt P11310)
inactive: [1] -0.044 | [2] 0.01 | [3] -0.024 | [4] 0.029 | [5] -0.019 | [6] -0.007 | [7] 0.037 | [8] -0.032 | [9] -0.101 | [10] 0.009 | [11] -0.001

ATP6AP1 (UniProt Q15904)
inactive: [1] -0.033 | [2] -0.208 | [3] -0.149 | [4] -0.04 | [5] 0.025 | [6] 0.063 | [7] 0.035 | [8] 0.043 | [9] -0.005 | [10] -0.087 | [11] -0.012

APPL1 (UniProt Q9UKG1)
inactive: [1] -0.032 | [2] -0.012 | [3] -0.023 | [4] -0.043 | [5] -0.053 | [6] 0.009 | [7] 0.04 | [8] 0.022 | [9] -0.046 | [10] 0.07 | [11] 0.027

ATRN (UniProt O75882)
inactive: [1] -0.007 | [2] -0.023 | [3] -0.073 | [4] -0.031 | [5] -0.016 | [6] -0.006 | [7] -0.004 | [8] 0.006 | [10] -0.092 | [11] 0.02
active: [9] -0.538

ACSF3 (UniProt Q4G176)
inactive: [1] -0.016 | [2] -0.073 | [3] -0.098 | [4] -0.184 | [5] 0.069 | [6] 0.007 | [7] 0.197 | [8] 0.109 | [9] 0.035 | [10] -0.107 | [11] -0.059

AKR1C3 (UniProt P42330)
inactive: [1] 0.119 | [2] 0.064 | [3] 0.235 | [4] -0.032 | [5] 0.106 | [6] -0.058 | [7] 0.049 | [8] 0.126 | [9] 0.211 | [10] 0.154 | [11] -0.011

ABHD16A (UniProt O95870)
inactive: [1] -0.026 | [2] 0.026 | [3] 0.113 | [4] 0.049 | [5] -0.02 | [6] 0.055 | [7] 0.026 | [8] -0.022 | [9] 0.005 | [10] 0.008 | [11] 0.002

ADK (UniProt P55263)
inactive: [1] -0.071 | [2] 0.07 | [3] 0.12 | [4] -0.04 | [5] -0.087 | [6] -0.044 | [7] -0.02 | [8] 0.011 | [9] 0.232 | [10] 0.158 | [11] 0.082

ATP7B (UniProt P35670)
Sequence of UniProt P35670 (P35670 whole entry, looked up): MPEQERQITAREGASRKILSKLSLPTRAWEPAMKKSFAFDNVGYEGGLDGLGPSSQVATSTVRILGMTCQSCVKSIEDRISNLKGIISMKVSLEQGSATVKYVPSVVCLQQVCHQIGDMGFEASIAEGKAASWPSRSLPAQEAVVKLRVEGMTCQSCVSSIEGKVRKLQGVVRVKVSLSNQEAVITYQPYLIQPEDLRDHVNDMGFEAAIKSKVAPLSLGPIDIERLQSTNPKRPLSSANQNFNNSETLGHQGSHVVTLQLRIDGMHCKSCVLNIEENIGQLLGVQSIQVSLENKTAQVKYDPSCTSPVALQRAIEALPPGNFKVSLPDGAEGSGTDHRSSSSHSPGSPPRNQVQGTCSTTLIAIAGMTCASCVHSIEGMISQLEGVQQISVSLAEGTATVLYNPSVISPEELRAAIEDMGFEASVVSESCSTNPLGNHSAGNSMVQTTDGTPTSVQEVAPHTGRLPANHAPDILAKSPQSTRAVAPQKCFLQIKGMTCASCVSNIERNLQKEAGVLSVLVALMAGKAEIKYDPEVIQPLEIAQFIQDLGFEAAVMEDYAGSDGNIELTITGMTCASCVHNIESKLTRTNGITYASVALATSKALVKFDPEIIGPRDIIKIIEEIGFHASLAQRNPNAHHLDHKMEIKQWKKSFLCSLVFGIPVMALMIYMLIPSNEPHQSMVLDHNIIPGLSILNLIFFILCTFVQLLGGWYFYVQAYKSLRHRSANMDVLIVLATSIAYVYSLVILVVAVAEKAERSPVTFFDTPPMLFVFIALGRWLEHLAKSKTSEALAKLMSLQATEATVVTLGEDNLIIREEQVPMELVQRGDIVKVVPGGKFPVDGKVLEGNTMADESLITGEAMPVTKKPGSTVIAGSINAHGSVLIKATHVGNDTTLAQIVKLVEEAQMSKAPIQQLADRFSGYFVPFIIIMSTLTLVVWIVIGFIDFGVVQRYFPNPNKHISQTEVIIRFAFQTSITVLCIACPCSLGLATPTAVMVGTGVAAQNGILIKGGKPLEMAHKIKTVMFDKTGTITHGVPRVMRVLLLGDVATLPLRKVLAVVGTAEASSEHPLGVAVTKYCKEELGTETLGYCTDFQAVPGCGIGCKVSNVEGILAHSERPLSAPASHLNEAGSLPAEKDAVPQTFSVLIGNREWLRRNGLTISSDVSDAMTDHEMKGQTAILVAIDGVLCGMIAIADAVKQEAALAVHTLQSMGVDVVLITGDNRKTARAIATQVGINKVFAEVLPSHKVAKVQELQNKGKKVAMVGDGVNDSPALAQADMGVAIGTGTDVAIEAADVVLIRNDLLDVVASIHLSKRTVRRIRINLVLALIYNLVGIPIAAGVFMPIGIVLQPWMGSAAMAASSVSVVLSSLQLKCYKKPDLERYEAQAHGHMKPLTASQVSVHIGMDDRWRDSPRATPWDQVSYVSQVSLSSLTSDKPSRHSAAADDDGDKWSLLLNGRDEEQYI
inactive: [1] -0.051 | [2] -0.139 | [3] -0.111 | [4] -0.15 | [5] -0.003 | [6] 0.035 | [7] 0.005 | [8] 0.036 | [9] -0.036 | [10] -0.023 | [11] 0.012

ALDH9A1 (UniProt P49189)
inactive: [1] 0.079 | [2] 0.051 | [3] -0.024 | [4] 0 | [5] -0.014 | [6] -0.209 | [7] -0.014 | [8] -0.033 | [9] 0.025 | [10] 0.055 | [11] 0.066

BZW2 (UniProt Q9Y6E2)
inactive: [1] 0.019 | [2] -0.055 | [3] -0.225 | [4] -0.066 | [5] 0.047 | [6] -0.003 | [7] 0.044 | [8] -0.001 | [9] -0.044 | [10] -0.069 | [11] 0.002

AP2A1 (UniProt O95782)
inactive: [2] 0.061 | [3] 0.041 | [4] 0.026 | [5] -0.002 | [6] 0.038 | [7] 0.005 | [8] 0.047 | [11] 0.017
active: [1] -0.38 | [9] -0.275 | [10] -0.227

ACSL4 (UniProt O60488)
Sequence of UniProt O60488 (O60488 whole entry, looked up): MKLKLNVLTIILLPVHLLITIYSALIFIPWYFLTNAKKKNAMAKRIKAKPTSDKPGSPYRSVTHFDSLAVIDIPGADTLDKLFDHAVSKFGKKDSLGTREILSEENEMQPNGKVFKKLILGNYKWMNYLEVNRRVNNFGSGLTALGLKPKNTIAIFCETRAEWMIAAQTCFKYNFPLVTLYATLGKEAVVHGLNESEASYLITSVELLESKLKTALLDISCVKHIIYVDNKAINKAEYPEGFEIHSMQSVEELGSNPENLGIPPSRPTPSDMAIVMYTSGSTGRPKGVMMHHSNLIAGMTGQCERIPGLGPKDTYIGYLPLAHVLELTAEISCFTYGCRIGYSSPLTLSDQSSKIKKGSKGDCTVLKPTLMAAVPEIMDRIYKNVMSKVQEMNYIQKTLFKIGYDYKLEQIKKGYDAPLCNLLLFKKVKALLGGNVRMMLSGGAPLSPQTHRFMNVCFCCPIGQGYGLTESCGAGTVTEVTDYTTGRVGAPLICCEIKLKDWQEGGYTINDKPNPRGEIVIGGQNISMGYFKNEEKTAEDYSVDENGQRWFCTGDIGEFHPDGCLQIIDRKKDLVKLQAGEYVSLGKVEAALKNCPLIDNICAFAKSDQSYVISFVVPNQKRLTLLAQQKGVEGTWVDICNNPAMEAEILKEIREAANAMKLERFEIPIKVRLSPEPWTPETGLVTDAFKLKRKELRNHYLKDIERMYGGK
inactive: [1] -0.087 | [2] -0.097 | [3] -0.057 | [4] -0.023 | [5] 0.081 | [6] 0.029 | [7] 0.044 | [8] 0.149 | [9] 0.003 | [10] 0.017 | [11] 0.009

ALG11 (UniProt Q2TAA5)
Sequence of UniProt Q2TAA5 (Q2TAA5 whole entry, looked up): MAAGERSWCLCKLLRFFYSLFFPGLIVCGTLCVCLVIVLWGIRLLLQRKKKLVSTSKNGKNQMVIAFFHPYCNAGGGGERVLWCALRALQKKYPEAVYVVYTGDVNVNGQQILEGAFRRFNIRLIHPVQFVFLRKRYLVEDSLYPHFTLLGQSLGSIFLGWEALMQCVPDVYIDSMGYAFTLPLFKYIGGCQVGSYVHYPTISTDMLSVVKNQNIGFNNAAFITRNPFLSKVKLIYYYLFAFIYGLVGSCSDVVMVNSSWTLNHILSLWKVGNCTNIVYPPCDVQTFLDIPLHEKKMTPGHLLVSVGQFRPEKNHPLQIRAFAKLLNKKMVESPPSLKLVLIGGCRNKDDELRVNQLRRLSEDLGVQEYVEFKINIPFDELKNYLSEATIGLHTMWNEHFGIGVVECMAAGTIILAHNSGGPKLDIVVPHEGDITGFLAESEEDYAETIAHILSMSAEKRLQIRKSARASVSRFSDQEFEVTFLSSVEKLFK
inactive: [1] -0.052 | [2] 0.032 | [3] -0.093 | [4] -0.019 | [5] 0.01 | [6] -0.038 | [7] 0.039 | [8] 0.008 | [9] -0.002 | [10] -0.08 | [11] -0.005

ABITRAM (UniProt Q9NX38)
Sequence of UniProt Q9NX38 (Q9NX38 whole entry, looked up): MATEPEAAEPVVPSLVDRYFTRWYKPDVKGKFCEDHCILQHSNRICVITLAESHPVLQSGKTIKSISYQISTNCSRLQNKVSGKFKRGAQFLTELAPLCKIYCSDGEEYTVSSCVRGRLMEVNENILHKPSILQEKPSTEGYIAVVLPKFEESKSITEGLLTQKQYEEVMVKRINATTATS
inactive: [1] -0.018 | [2] -0.12 | [3] -0.194 | [4] 0.008 | [5] 0.008 | [6] -0.089 | [7] 0.046 | [8] 0.094 | [9] -0.015 | [10] -0.006 | [11] -0.052

ACIN1 (UniProt Q9UKV3)
inactive: [1] -0.013 | [2] -0.038 | [3] 0.003 | [4] -0.062 | [5] -0.024 | [6] 0.035 | [7] 0.035 | [8] -0.124 | [9] 0.013 | [10] -0.084 | [11] -0.008

ADD1 isoform 3 (UniProt P35611)
inactive: [1] 0.03 | [2] -0.016 | [3] 0.034 | [4] -0.02 | [5] -0.071 | [6] 0.01 | [7] 0.034 | [8] -0.01 | [9] -0.06 | [10] 0.01 | [11] 0.007

ASS1 (UniProt P00966)
Sequence of UniProt P00966 (P00966 whole entry, looked up): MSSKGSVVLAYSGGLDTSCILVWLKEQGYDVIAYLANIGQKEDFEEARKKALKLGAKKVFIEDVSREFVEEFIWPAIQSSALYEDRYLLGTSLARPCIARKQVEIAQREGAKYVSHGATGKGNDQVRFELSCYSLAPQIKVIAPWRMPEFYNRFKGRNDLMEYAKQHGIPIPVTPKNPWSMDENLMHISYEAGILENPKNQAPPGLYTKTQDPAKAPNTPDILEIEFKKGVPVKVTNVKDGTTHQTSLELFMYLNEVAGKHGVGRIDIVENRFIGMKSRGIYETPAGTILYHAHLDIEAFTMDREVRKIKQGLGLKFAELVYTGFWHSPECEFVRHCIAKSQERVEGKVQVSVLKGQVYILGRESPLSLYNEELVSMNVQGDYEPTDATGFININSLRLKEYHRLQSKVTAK
inactive: [1] -0.054 | [2] -0.184 | [3] -0.087 | [4] 0.026 | [5] 0.096 | [6] -0.052 | [7] -0.037 | [8] 0.02 | [9] -0.013 | [10] 0.013 | [11] 0.096

ATP11A (UniProt P98196)
Sequence of UniProt P98196 (P98196 whole entry, looked up): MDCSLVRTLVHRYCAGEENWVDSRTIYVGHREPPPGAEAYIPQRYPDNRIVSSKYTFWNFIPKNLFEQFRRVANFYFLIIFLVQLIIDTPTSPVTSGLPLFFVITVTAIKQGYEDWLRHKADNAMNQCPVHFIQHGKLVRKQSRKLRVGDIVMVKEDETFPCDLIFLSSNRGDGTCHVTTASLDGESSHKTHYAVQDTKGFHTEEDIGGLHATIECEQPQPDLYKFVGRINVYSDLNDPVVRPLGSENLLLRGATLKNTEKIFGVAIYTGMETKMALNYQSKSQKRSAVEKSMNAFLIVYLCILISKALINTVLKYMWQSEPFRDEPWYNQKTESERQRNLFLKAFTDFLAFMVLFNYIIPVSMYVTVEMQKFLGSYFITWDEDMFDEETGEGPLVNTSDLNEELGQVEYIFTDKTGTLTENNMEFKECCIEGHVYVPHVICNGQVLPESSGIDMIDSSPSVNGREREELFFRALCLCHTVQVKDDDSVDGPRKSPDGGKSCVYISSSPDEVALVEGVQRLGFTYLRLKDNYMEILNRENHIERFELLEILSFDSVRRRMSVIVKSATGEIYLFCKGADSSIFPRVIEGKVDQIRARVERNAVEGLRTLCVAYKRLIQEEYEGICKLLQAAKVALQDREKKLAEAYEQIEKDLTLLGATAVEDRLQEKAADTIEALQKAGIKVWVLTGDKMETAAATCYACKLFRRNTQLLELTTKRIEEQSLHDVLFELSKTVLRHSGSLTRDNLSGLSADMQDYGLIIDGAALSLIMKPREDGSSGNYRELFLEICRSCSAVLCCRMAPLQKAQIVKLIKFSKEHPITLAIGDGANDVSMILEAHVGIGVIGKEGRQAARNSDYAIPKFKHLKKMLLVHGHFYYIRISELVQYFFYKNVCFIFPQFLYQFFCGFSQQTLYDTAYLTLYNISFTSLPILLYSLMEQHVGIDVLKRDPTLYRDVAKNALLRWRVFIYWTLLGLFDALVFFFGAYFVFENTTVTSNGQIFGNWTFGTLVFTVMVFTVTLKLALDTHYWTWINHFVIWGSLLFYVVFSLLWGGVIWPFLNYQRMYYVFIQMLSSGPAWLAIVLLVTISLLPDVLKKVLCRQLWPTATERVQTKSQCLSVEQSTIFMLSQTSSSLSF
inactive: [1] -0.034 | [2] 0.065 | [3] -0.001 | [4] -0.054 | [5] -0.025 | [6] -0.08 | [7] -0.154 | [8] 0.065 | [9] -0.024 | [11] 0.158
active: [10] -0.32

ACSL3 (UniProt O95573)
inactive: [1] 0.009 | [2] -0.041 | [3] -0.095 | [4] -0.042 | [5] 0.047 | [6] 0.049 | [7] 0.047 | [8] 0.074 | [9] -0.045 | [10] 0.028 | [11] -0.06

AARS2 (UniProt Q5JTZ9)
inactive: [1] -0.029 | [2] -0.018 | [3] -0.212 | [4] -0.086 | [5] 0.045 | [6] 0.015 | [7] 0.037 | [8] -0.051 | [9] -0.026 | [10] 0.06 | [11] -0.082

AKT1 (UniProt P31749)
inactive: [1] -0.085 | [2] -0.276 | [4] -0.002 | [5] 0.201 | [6] -0.024 | [7] 0.138 | [8] 0.004 | [9] 0.1 | [10] 0.027 | [11] -0.04
active: [3] 1.61

BOP1 (UniProt Q14137)
active: [9] -0.351
inactive: [1] 0.002 | [2] -0.027 | [3] 0.04 | [4] -0.018 | [5] -0.004 | [6] 0.107 | [7] 0.035 | [8] 0.038 | [10] -0.073 | [11] -0.063

ARPP19 (UniProt P56211)
inactive: [1] -0.049 | [2] -0.075 | [3] -0.019 | [4] 0.046 | [5] 0.027 | [6] -0.038 | [7] 0.1 | [8] 0 | [9] 0.026 | [10] -0.051 | [11] -0.06

APOH (UniProt P02749)
inactive: [1] -0.094 | [2] -0.109 | [3] -0.414 | [4] 0.065 | [5] 0.06 | [6] 0.354 | [7] -0.149 | [8] 0.565 | [10] 0.006 | [11] 0.206
